The nature of assay [1]: Nuclear factor erythroid 2-related factor 2/antioxidant responsive element (Nrf2/ARE) small molecule agonists: qHTS cell viability counter screen in human keratinocytes (AID 1919968; active means well fitted curve in the direction sought with a large enough effect in the repeat runs; an effect the other way counts as inactive or inconclusive; further: nearly all actives have a fitted effect of over 55% in size; further: potency means the concentration at half of the fitted maximal effect). In outline:
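KeratinoSens cells (HaCaT keratinocytes stably carrying an ARE-luciferase reporter) were seeded at 1,500 cells/well and rested 5 h at 37 C/5% CO2. They were then exposed to compounds in DMSO for 23 h. Viability was read by CellTiter-Fluor fluorescence after 1 h.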
A general note: Quantitative high-throughput screening tests each substance at several concentrations.

A short description of assay [2]: Nuclear factor erythroid 2-related factor 2/antioxidant responsive element (Nrf2/ARE) small molecule agonists: luciferase reporter gene qHTS assay in human keratinocytes (AID 1919969). Further: nearly all actives have a fitted effect of over 35% in size. Further: potency means the concentration at half of the fitted maximal effect. A general note: A reporter such as luciferase makes a cellular process visible.
Assay [3] concerns the target Gonadotropin-releasing hormone receptor (Homo sapiens) (UniProt P30968). Kind of assay: Human gonadotropin-releasing hormone receptor (GnRHR) small molecule agonists, calcium flux assay in GnRHR-HEK293 cells (AID 1920063). Further: nearly all actives have a fitted effect of over 35% in size. The gist of the method:
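HEK293 cells stably expressing human GnRHR were plated 18 h at 37 °C, loaded with calcium dye 1 h at 37 °C, then given compound in agonist mode; fluorescence (Ex/Em 480/540) read kinetically for 3 min at 1 s intervals.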
On the technique in general: A change in cytosolic calcium serves as a functional read-out for many receptors and channels.

Assay [4] has as its target KiSS-1 receptor (Homo sapiens) (UniProt Q969F8). The assay is described as follows: Human kisspeptin (KISS1R) small molecule agonists, calcium flux assay in KISS1R-HEK293 cells (AID 1920064; active means well fitted curve in the direction sought with a large enough effect in the repeat runs; an effect the other way counts as inactive or inconclusive). The gist of the method:
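HEK293 cells stably expressing human KISS1R were plated 18 h at 37 °C, loaded with calcium dye for 1 h at 37 °C, then given compound by pin tool. Fluorescence (Ex/Em 480/540) was read kinetically for 3 min.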

Assay [5] is described as follows: G protein-coupled receptor (GPCR) small molecule agonists, calcium flux assay: HEK293 wild type cell line counter screen (AID 1920065). The gist of the method:
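Cells were plated and cultured 18 h at 37 C/5% CO2, then loaded with calcium dye for 1 h at 37 C. Compounds in DMSO were pin-transferred in agonist mode, and fluorescence (Ex/Em 480/540) was read kinetically for 3 min at 1 s intervals.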

A short description of assay [6]: p53 small molecule agonists, cell-based qHTS assay with human liver microsomes (AID 1963577).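 Further: p53 response element beta-lactamase reporter cells with liver microsomes plus NADPH.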 In outline: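 Metabolically competent format: test substances, human liver microsomes and NADPH (both 0.5 mg/mL final) incubated with p53RE-bla cells 16 h at 37 C. Beta-lactamase reporter signal then quantified by fluorescence.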
Assay [7] can be described thus: p53 small molecule agonists, cell-based qHTS assay with rat liver microsomes (AID 1963578). In outline: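 Each plate received p53RE-bla cells, then compound, then rat liver microsomes and NADPH (both 0.5 mg/mL final). Plates were held 16 h at 37 C, and beta-lactamase activity was detected with LiveBLAzer over 2 h.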
Assay [8] is described as follows: p53 small molecule agonists, cell-based qHTS assay with human liver microsomes: qHTS cell viability counter screen (AID 1963579). Further: nearly all actives have a fitted effect of over 45% in size. Further: potency means the concentration at half of the fitted maximal effect. The gist of the method:
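Tox21 library compounds, delivered from DMSO stocks, were tested on p53RE-bla cells together with 0.5 mg/mL human liver microsomes and 0.5 mg/mL NADPH (final) over 16 h at 37 C; CellTiter-Glo luminescence served as the cytotoxicity measure.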

The nature of assay [9]: p53 small molecule agonists, cell-based qHTS assay with rat liver microsomes: qHTS cell viability counter screen (AID 1963580). Further: nearly all actives have a fitted effect of over 45% in size. Further: potency means the concentration at half of the fitted maximal effect. In outline: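 In HCT-116 cells carrying a p53 response element-bla reporter, compounds were metabolically activated in situ by rat liver microsomes with NADPH over 16 h. Cell ATP content then served as the cytotoxicity measure.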
A short description of assay [10]: p53 small molecule agonists, cell-based qHTS assay: qHTS cell viability counter screen (AID 1963581). Further: nearly all actives have a fitted effect of over 45% in size. The gist of the method:
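p53RE-bla HCT-116 cells were exposed to compounds for 16 h at 37 C; after the beta-lactamase FRET read in the same wells, CellTiter-Glo was added and luminescence (intracellular ATP) read after 30 min at room temperature.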

The target of assay [11] is 5-hydroxytryptamine receptor 2A (Homo sapiens) (UniProt P28223). The assay is described as follows: 5-hydroxytryptamine receptor 2A (HTR2A) small molecule antagonists, cell-based qHTS assay (AID 1963586). Further: nearly all actives have a fitted effect of over 45% in size. In outline:
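Antagonist-mode intracellular calcium assay: DOI (4 nM) added after 5 min compound pre-incubation at room temperature to dye-loaded HTR2A-CHO cells. Fluorescence followed for 3 min, sampled every second.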

The target is the same in assay [12]. The assay is described as follows: 5-hydroxytryptamine receptor 2A (HTR2A) small molecule agonists, cell-based qHTS assay (AID 1963587). Further: nearly all actives have a fitted effect of over 30% in size. In outline: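 HTR2A-CHO cells, plated 18 h at 37 C/5% CO2, dye-loaded 1 h at 37 C; compounds in DMSO added by pin tool (agonist mode). Intracellular calcium flux read as kinetic fluorescence on FDSS over 2 min at 1 s intervals.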

Assay [13] has as its target Muscarinic acetylcholine receptor M1 (Homo sapiens) (UniProt P11229). Kind of assay: Cholinergic receptor muscarinic 1 (CHRM1) small molecule antagonists, cell-based qHTS assay (AID 1963588). Further: nearly all actives have a fitted effect of over 40% in size. Further: potency means the concentration at half of the fitted maximal effect. In outline:
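CHRM1-CHO calcium-flux assay, antagonist mode. Cells were seeded 18 h, dye-loaded 1 h at 37 C and given compound for 5 min at RT, then acetylcholine was added at 50nM. FDSS fluorescence was read 3 min; 15 concentrations, three runs.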

The target is the same in assay [14]. The assay is described as follows: Cholinergic receptor muscarinic 1 (CHRM1) small molecule agonists, cell-based qHTS assay (AID 1963589). Further: nearly all actives have a fitted effect of over 35% in size. The gist of the method: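 CHO cells stably expressing human CHRM1, seeded 18 h at 37 C/5% CO2, dye-loaded 1 h at 37 C, then given compound in agonist mode; intracellular calcium fluorescence read kinetically at 1 s intervals. Fifteen concentrations, three independent runs.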

The nature of assay [15]: cAMP Responsive Elements (CRE) small molecule agonists, cell-based qHTS assay (AID 1963590). In outline:
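CRE-bla HEK 293T cells in DMEM with 10% dialyzed FBS, NEAA, pyruvate and 25 mM HEPES were plated 18 h at 37 C/5% CO2, then exposed to compounds in DMSO for 3 h before LiveBLAzer B/G FRET substrate addition.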

A short description of assay [16]: cAMP Responsive Elements (CRE) small molecule antagonists, cell-based qHTS assay (AID 1963591; active means well fitted inhibition curve with a large enough effect in the signal ratio in the repeat runs, not every such curve was filed as active; the % refers to the signal ratio). The gist of the method:
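CRE-bla HEK293T cells were plated 18 h at 37 °C/5% CO2, pinned with compound in DMSO, then stimulated with NKH477 at 0.25 uM final for 3 h. LiveBLAzer B/G FRET substrate was added and plates incubated 2 h at room temperature.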

Assay [17] addresses Beta-2 adrenergic receptor (Homo sapiens) (UniProt P07550). Kind of assay: Adrenergic beta2 receptor (ADRB2) small molecule antagonists, cell-based qHTS assay (AID 1963592). Further: series mostly up to about 92 µM; nearly all actives have a fitted effect of over 50% in size. In outline:
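Cells (CHO, stable ADRB2 overexpression) incubated 18-20hr at 37C; compounds added from DMSO; agonist mix (1nM isoproterenol, 100uM IBMX, 25uM Ro-20-1724) added; 0.5hr RT; d2-cAMP and anti-cAMP-cryptate added; 1hr RT; 665/615 nm read.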

For assay [18], the target named is D(2) dopamine receptor (Homo sapiens) (UniProt P14416). Kind of assay: Dopamine D2 receptor (DRD2) small molecule antagonists, cell-based qHTS assay (AID 1963595; active means well fitted inhibition curve with a large enough effect in the signal ratio in the repeat runs, with a control signal flat; the % refers to the signal ratio). The gist of the method:
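Cells were plated and grown for 24 h at 37 °C. Ro20-1724 (0.1 mM final) went in first, then compound for 10 min. NKH477 (200 nM) with quinpirole (12 nM) followed for 30 min at RT, then HTRF detection reagents for 1 h.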

For assay [19] the target is unchanged. Kind of assay: Dopamine D2 receptor (DRD2) small molecule agonists, cell-based qHTS assay (AID 1963594). Further: nearly all actives have a fitted effect of over 35% in size. In outline:
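HEK293 cells stably expressing DRD2 were cultured 24 h at 37 C, then given Ro20-1724 (0.1 mM final) and compounds for 10 min at room temperature. NKH477 (200nM) was then added for 30 min. cAMP was read by HTRF.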

Where “and” joins values, the source holds several entries; their conditions need not be identical. Equal values may be shown once. Inconclusive results are not listed. Some compounds were tested as several samples or in several runs, with calls that do not always agree. Calls of active or inactive are those of the source. Unless noted, the call rests on the fitted dose curve.

Here are results for 8 compounds from PubChem BioAssay (Tox21).

Sequence of 5-hydroxytryptamine receptor 2A (Homo sapiens) (P28223 whole entry, looked up): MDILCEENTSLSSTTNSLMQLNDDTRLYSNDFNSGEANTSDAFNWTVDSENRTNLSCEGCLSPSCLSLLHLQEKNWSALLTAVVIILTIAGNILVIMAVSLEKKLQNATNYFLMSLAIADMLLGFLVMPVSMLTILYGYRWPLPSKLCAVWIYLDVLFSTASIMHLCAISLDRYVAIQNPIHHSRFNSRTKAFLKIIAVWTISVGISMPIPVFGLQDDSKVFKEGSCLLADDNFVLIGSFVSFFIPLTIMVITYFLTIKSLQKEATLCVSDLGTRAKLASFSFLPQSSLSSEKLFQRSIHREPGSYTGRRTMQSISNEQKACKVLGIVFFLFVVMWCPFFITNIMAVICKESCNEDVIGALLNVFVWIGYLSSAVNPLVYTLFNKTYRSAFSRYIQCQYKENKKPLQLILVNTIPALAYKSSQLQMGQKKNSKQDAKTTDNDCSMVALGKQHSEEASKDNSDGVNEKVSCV
Sequence of Muscarinic acetylcholine receptor M1 (Homo sapiens) (P11229 whole entry, looked up): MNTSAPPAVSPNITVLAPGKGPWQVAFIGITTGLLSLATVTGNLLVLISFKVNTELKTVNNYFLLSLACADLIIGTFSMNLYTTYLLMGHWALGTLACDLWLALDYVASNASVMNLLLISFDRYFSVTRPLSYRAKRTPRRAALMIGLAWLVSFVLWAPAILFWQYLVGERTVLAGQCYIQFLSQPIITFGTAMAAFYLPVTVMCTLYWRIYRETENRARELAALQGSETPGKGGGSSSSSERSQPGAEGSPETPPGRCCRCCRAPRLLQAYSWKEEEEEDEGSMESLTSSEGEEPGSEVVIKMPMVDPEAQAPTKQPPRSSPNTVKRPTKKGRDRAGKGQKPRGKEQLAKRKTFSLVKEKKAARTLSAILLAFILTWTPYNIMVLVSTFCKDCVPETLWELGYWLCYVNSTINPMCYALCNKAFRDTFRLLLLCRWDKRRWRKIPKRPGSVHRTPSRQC
Sequence of Gonadotropin-releasing hormone receptor (Homo sapiens) (P30968 whole entry, looked up): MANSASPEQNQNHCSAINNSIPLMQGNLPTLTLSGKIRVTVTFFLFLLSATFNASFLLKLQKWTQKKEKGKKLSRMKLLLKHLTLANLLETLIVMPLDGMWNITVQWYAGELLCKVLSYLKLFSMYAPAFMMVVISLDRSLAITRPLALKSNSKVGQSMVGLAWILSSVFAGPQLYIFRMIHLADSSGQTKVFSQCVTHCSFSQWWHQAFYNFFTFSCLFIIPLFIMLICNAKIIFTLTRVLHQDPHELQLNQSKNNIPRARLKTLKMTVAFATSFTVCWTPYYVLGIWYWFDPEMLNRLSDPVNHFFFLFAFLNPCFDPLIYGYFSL
Sequence of Beta-2 adrenergic receptor (Homo sapiens) (P07550 whole entry, looked up): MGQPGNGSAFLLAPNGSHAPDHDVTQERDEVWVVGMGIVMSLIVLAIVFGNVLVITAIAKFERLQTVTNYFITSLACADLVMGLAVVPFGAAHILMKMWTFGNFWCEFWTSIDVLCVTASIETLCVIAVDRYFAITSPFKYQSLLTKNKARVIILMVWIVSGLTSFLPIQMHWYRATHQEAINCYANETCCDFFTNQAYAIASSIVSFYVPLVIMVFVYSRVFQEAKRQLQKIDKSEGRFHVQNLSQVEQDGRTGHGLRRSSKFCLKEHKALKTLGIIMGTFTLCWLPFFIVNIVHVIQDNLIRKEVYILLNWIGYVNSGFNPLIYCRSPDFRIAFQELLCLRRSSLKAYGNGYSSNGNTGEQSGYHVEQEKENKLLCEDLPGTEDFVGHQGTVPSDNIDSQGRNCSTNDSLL
Sequence of D(2) dopamine receptor (Homo sapiens) (P14416 whole entry, looked up): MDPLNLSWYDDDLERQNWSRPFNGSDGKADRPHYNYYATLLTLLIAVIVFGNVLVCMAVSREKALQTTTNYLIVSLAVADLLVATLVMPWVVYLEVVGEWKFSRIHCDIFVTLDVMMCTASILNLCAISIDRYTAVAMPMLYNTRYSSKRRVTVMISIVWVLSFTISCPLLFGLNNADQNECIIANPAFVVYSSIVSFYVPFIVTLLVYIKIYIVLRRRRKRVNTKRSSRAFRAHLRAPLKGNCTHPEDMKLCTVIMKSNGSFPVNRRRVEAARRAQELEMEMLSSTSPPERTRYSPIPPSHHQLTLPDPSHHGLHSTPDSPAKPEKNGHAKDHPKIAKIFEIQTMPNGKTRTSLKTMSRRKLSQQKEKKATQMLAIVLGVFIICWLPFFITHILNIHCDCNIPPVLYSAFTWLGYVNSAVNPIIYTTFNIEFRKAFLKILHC
Sequence of KiSS-1 receptor (Homo sapiens) (Q969F8 whole entry, looked up): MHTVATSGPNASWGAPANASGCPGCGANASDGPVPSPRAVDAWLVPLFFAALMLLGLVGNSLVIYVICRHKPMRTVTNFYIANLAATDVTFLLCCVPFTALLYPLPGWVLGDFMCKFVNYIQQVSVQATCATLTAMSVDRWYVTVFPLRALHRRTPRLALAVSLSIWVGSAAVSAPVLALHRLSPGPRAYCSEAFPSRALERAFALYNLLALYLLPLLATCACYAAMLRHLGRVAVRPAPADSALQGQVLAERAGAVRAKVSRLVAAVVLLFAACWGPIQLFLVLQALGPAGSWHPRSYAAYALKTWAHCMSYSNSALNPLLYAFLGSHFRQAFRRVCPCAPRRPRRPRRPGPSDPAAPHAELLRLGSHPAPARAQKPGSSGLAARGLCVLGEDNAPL

As for `CS(=O)(=O)Cl`, the Potency entry in [1], in assay [2], in assay [3], in assay [4], in [5] and in assay [6] was “inactive” each time. For the same compound, the Potency result in [7], in assay [8], in assay [9], in assay [10], in assay [11] and in assay [12] was “inactive” throughout. For the same compound, the Potency entry in [13], in assay [14], in [15], in assay [16], in assay [17] and in [18] was “inactive” each time.
Regarding `COS(=O)(=O)c1ccc(C)cc1`, the Potency result in assay [1], in assay [2], in [3], in [4], in assay [5] and in assay [6] was “inactive” throughout. Further, the Potency result in assay [7], in assay [8], in assay [9], in assay [10], in assay [12] and in [13] was “inactive” each time. Besides, the Potency entry in assay [14], in assay [15], in assay [17], in assay [19] and in [18] was “inactive” throughout.
In the case of `O=C(O)c1nn(Cc2ccc(Cl)cc2Cl)c2ccccc12`, the Potency entry in [1], in assay [2], in assay [3], in assay [4], in assay [5] and in assay [6] was “inactive” in each case. In addition, the Potency result in assay [7], in [8], in assay [9], in assay [10], in assay [11] and in assay [12] was “inactive” throughout. The Potency result in [13], in assay [14], in [17], in assay [19] and in assay [18] was “inactive” throughout.
On to `C=CCOC(Cn1ccnc1)c1ccc(Cl)cc1Cl` (stereo unspecified), for which the Potency in assay [1] is 43.3 µM (active) and 18.8 µM (active); in [2], 15.4 µM (active) and 24.3 µM (active) and 8.41 µM (active); in assay [13] it was 5.96 µM (active) and 18.8 µM (active). For the same compound, the Potency result in assay [3], in assay [4], in [5], in [6], in assay [7] and in assay [8] was “inactive” each time. Moreover, the Potency result in assay [9], in assay [10], in [14], in assay [15], in assay [16] and in assay [17] was “inactive” each time. Further, the Potency result in [19] and in assay [18] was “inactive” in each case.
For `CCCCOC(=O)COC(=O)c1ccccc1C(=O)OCCCC`, the Potency entry in assay [1], in assay [2], in assay [3], in assay [4], in [5] and in assay [6] was “inactive” in each case. In addition, the Potency entry in assay [7], in [8], in assay [9], in [10], in [12] and in assay [13] was “inactive” throughout. The Potency result in assay [14], in [15], in assay [16], in [17] and in assay [18] was “inactive” each time.
As to `CCOc1ccc(N)cc1`, the Potency entry in assay [1], in [2], in [3], in assay [4], in assay [5] and in assay [6] was “inactive” each time. The Potency entry in assay [7], in [8], in assay [9], in assay [10], in assay [11] and in assay [12] was “inactive” in each case. Further, the Potency entry in [13], in assay [14], in assay [15], in [16], in [17] and in [19] was “inactive” in each case. For the same compound, the Potency result in [18] was “inactive”.
On to `CCCCCCCCCCn1cc[n+](C)c1`, for which the Potency entry in [1] is “inactive and 61.4 µM (active) and 30.6 µM (active)”; in assay [8] it was 46.2 µM (active) and inactive; in assay [9], 36.7 µM (active) and inactive. Besides, the Potency result in assay [2], in assay [3], in assay [4], in [5], in assay [6] and in assay [7] was “inactive” throughout. In addition, the Potency result in assay [10], in [12], in [17], in assay [19] and in assay [18] was “inactive” in each case.
`O=C(NC(=O)c1ccccc1Cl)Nc1ccc(OC(F)(F)F)cc1`: the Potency result in assay [1], in [2], in assay [3], in assay [4], in [5] and in assay [6] was “inactive” throughout. For the same compound, the Potency entry in assay [7], in assay [8], in [9], in assay [10], in [11] and in assay [12] was “inactive” in each case. Further, the Potency result in assay [14], in assay [15], in assay [16], in assay [17] and in assay [19] was “inactive” in each case.
